According to PubChem BioAssay (NCI):
The panel holds about 83,000 compounds, 20% with a hit somewhere; the sample as a whole holds those more often.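 How to read the values: 0–100, growth inhibition (40 = 60% inhibited); 0, no net growth; -100 to 0, cell death (-40 = 40% of starting cells died; -100 = all dead).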 Unmarked numbers belong to inactive results. Calls of active or inactive are those of the source. How the source made its calls: active means growth percent below 10; inactive means the rest.

Tests used:
Experiment in all cases: NCI-60 one-dose screen, 48 h (100 = growth as untreated, 0 = no growth, -100 = all killed)
Details in all cases: 10 µM unless noted
SR leukemia = tested on: SR leukemia
RPMI-8226 leukemia = tested on: RPMI-8226 leukemia
OVCAR-8 ovarian = tested on: OVCAR-8 ovarian
OVCAR-5 ovarian = tested on: OVCAR-5 ovarian
OVCAR-4 ovarian = tested on: OVCAR-4 ovarian
SK-OV-3 ovarian = tested on: SK-OV-3 ovarian
IGROV1 ovarian = tested on: IGROV1 ovarian
OVCAR-3 ovarian = tested on: OVCAR-3 ovarian
HS 578T breast = tested on: HS 578T breast
NCI/ADR-RES ovarian = tested on: NCI/ADR-RES ovarian

SMILES | growth (SR leukemia) | growth (RPMI-8226 leukemia) | growth (OVCAR-8 ovarian) | growth (OVCAR-5 ovarian) | growth (OVCAR-4 ovarian) | growth (SK-OV-3 ovarian) | growth (IGROV1 ovarian) | growth (OVCAR-3 ovarian) | growth (HS 578T breast) | growth (NCI/ADR-RES ovarian)
NC(=N\N=C/Cc1ccccc1)/C(N)=N\N=C\Cc1ccccc1 | 81.5% | 101% | 107% | 98.8% | 100% | 113% | 119% | 110% | 105% | 103%
Cc1ccc(/C=C(/C#N)n2nnc3ncccc32)cc1 | 15.2% | 7.18% (active) | -1.49% (active) | -20.3% (active) | 25.7% | 14.2% | 19.3% | -15% (active) | 0.782% (active) | 2.09% (active)
Cc1ccc(NC(=O)c2sc3nc4c(cc3c2N)C(=O)CCC4)cc1 | 63.1% | 93.4% | 98.3% | 78.6% | 106% | 37.5% | 95.9% | 133% | 107% | 98.2%
FCc1ncc(-c2ccc(C(F)(F)F)cc2)c(NC2CCCCCC2)n1 | -18% [100 µM] (active) | 4.24% [100 µM] (active) | 15.8% [100 µM] | 32.7% [100 µM] | 27.2% [100 µM] | 46.1% [100 µM] | 27.2% [100 µM] | -85% [100 µM] (active) | 41.4% [100 µM] | 18.4% [100 µM]
Cc1csc(C#Cc2cncc(O)c2)n1 | 110% | 98.5% | 102% | 90.9% | 125% | 108% | -14% (active) | 111% | 132% | 113%
N#Cc1c(-c2ccccc2)cc(-c2ccccc2)n(CCCCCCC(=O)O)c1=O | 88.4% | 108% | 69.4% | 99.5% | 111% | 117% | 105% | 109% | 101% | 102%
COc1ccc(-n2cnc3cc(C(=O)N4CCCCC4)ccc32)cc1 | 94.9% | 101% | 100% | 93.1% | 100% | 99.5% | 112% | 108% | 100% | 107%
CC(C)CC1NC(=O)C(CCCN)NC(=O)C(C(C)C)NC(=O)C2CCCN2C(=O)C(Cc2ccccc2)NC(=O)C(CC(C)C)NC(=O)C(CCCN)NC(=O)C(C(C)C)NC(=O)C2CCCN2C(=O)C(Cc2ccccc2)NC1=O (stereo not given) | -38.7% (active) | -54.9% (active) | -42.1% (active) | -44.7% (active) | 9.59% (active) | -77.2% (active) | -34.9% (active) | -73.1% (active) | -52.5% (active) | 0.435% (active)
COP(=O)(OC)C(c1ccc(O)cc1)(c1ccc(O)cc1)c1ccc(O)cc1 | 93.4% | 99.3% | 97.2% | 124% | 99.3% | 122% | 11.3% | 81.3% | 98.8% | 92.3%
Nc1nc(Nc2ccccc2SSc2ccccc2Nc2nc(N)nc(-c3cccc(Cl)c3)n2)nc(-c2cccc(Cl)c2)n1 | 39.3% | 89.6% | 90.7% | 97.5% | 120% | 133% | 69.7% | 96.2% | 105% | 81.3%
CC(C)C[C@H](NC(=O)/C=C/Cn1ccc2ccccc2c1=O)B(O)O | 9.14% (active) | 11.1% | 86.8% | 47.2% | 89.3% | 69.2% | 77% | 0.848% (active) | 43.8% | 106%
O=C(N/N=C/c1ccc(Cl)cc1Cl)c1ccccc1Nc1cccc(C(F)(F)F)c1 | 56.3% | 58.4% | 71.6% | 85.6% | 65.6% | 97.4% | 43.8% | 53.3% | 49.3% | 73.4%
COc1cnc2c(c1)C(=O)c1c-2n(CCCn2ccnc2)c(=O)c2cc(F)ccc12 | -25% (active) | -28.2% (active) | 5.92% (active) | -30.4% (active) | -0.273% (active) | -22.5% (active) | 4.03% (active) | -35.5% (active) | 15.5% | -3.87% (active)
O=C(c1ccccc1)c1ccc(Oc2ccc([N+](=O)[O-])cc2[N+](=O)[O-])cc1 | 14.6% | 35.2% | 41.5% | 59.9% | 28.5% | 99.9% | 1.87% (active) | 48.7% | 90.7% | 4.04% (active)
COc1cc(NC(C)CCCN)c2nc(C)ccc2c1Oc1ccc(F)cc1 (stereo not given) | 60.9% | 70.3% | 77.4% | 83.4% | 62.6% | 105% | 56.2% | 71.3% | 49.7% | 77.6%
CCOC(=O)/C=C1/SC(=Nc2ccc(C#N)cc2)N(Cc2ccco2)C1=O | 0.973% (active) | -33.8% (active) | 54.2% | 37.4% | 51.2% | 91.7% | 26.3% | 17.9% | 65.4% | 40.9%
COc1ccc(-c2nnc3c4[nH]cnc4ncn23)c(OC)c1 | 15.5% | 9.32% (active) | 18.4% | 17% | 36.8% | 11.4% | 45.8% | 13.4% | 54.4% | 17.6%
COC(=O)[C@H](Cc1cn(C)cn1)NC(=O)[C@H](C)NC(=O)Nc1cc(C(F)(F)F)cc(C(F)(F)F)c1 | -31.1% [100 µM] (active) | -31.7% [100 µM] (active) | -68.1% [100 µM] (active) | -43.8% [100 µM] (active) | -58.3% [100 µM] (active) | -97.5% [100 µM] (active) | -54% [100 µM] (active) | -89.4% [100 µM] (active) | -1.05% [100 µM] (active) | 79.3% [100 µM]
COc1ccccc1NC(=O)c1sc2nc3c(cc2c1N)C(=O)CCC3 | 64% | 84.3% | 90.6% | 76.1% | 91.4% | 39% | 82.9% | 87% | 65.6% | 58.6%
C[C@@H]1C[C@@H]([C@@H](CC2CC(=O)NC(=O)C2)OC(=O)CC(=O)c2ccccc2)C(=O)[C@@H](C)C1 | 31.1% | 17.4% | 12.5% | 16.8% | 20.2% | -3.27% (active) | -10.4% (active) | 19.4% | 19.4% | 10.3%
Cc1ccc(/C=C/C(=O)c2ccc(F)cc2)s1 | 10.3% | 18.6% | 43.6% | 85.7% | 81.2% | 96.5% | 83% | 87% | 102% | 61.7%
CSc1nc2nc3c(nc2c(=O)n1C)C(=O)c1ccccc1C3=O | 6.56% (active) | -20.2% (active) | -8.36% (active) | -91.7% (active) | -53% (active) | -22.2% (active) | -53% (active) | -63.8% (active) | -21.6% (active) | -4.99% (active)
COc1ccc(OC)c(CCn2cncc2-c2c[nH]c3cc(Br)ccc23)c1 | 13.6% | 16.7% | 24.7% | 79.5% | 21.6% | 38.8% | 47.9% | 32.7% | 59.8% | 19.4%
CCOc1cc(/C=C/C(=O)CC(=O)/C=C/c2ccc(OC(=O)CNc3nc4ccc(OC)cc4s3)c(OCC)c2)ccc1OC(=O)CNc1nc2ccc(OC)cc2s1 | -27.3% (active) | -27.2% (active) | 28.6% | 99% | 69.5% | 89.5% | -26.5% (active) | 77.8% | 23% | 82.3%
